From PubChem BioAssay (NCI) come the findings set out here.

Common to all, as to test: NCI-60 one-dose screen, 48 h (100 = growth as untreated, 0 = no growth, -100 = all killed)
For one assay, the system named is HT29 colon. The conditions noted are these: 10 µM unless noted.
The test system of a further assay is SNB-75 CNS. The note with it: 10 µM unless noted.
For a further assay, the system named is SNB-19 CNS. The note with it: 10 µM unless noted.
In the next assay the test system is U251 CNS. The note with it: 10 µM unless noted.
A further assay relates to PC-3 prostate. The conditions noted are these: 10 µM unless noted.
The test system of another assay is SK-MEL-5 melanoma. The note with it: 10 µM unless noted.
In the next assay the test system is UACC-62 melanoma. The note with it: 10 µM unless noted.
For the next assay, the system named is LOX IMVI melanoma. The conditions noted are these: 10 µM unless noted.
Another assay concerns SK-MEL-28 melanoma. The note with it: 10 µM.
Another assay relates to SK-MEL-2 melanoma. The note with it: 10 µM unless noted.
The test system of the next assay is EKVX NSCLC. The note with it: 10 µM unless noted.
The test system of the next assay is SN12C renal. The note with it: 10 µM unless noted.
The next assay has as its system UO-31 renal. The conditions noted are these: 10 µM unless noted.
The test system of a further assay is TK-10 renal. The conditions noted are these: 10 µM unless noted.
For a further assay, the system named is ACHN renal. The note with it: 10 µM unless noted.
The test system of the next assay is CAKI-1 renal. The note with it: 10 µM unless noted.
The test system of the next assay is A498 renal. The conditions noted are these: 10 µM unless noted.
The test system of another assay is CCRF-CEM leukemia. The conditions noted are these: 10 µM unless noted.
Another assay relates to MOLT-4 leukemia. The note with it: 10 µM unless noted.
A further assay deals with SR leukemia. The note with it: 10 µM unless noted.

About 83,000 compounds went through this panel and 20% of them were active in at least one assay; those are over-represented in the sample as a whole.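 A percent growth of 40 corresponds to 60% growth inhibition; 0 means no net growth; -100 means all cells died. Active threshold: below 10.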 Unmarked numbers belong to inactive results. Calls of active or inactive are those of the source.

On to `COC(=O)c1ccc(NC(=O)CSc2nc3ccccc3c(=O)n2-c2ccccc2)cc1`, for which the growth with HT29 colon was 108%; with SNB-75 CNS, 92.1%; in the assay with SNB-19 CNS, 99.3%; in the assay on U251 CNS, 102%; in the assay with PC-3 prostate, 103%; in the assay on SK-MEL-5 melanoma it was 94%. For the same molecule, the growth is 96.3% with UACC-62 melanoma; 98.4% in the assay on LOX IMVI melanoma; 113% in the assay with SK-MEL-28 melanoma; 105% in the assay on SK-MEL-2 melanoma; 117% with EKVX NSCLC; 104% in the assay with SN12C renal. The growth in the assay with UO-31 renal is 86.4%; with TK-10 renal, 103%; with ACHN renal, 103%; in the assay on CAKI-1 renal, 91.5%; with A498 renal, 96.7%; with CCRF-CEM leukemia, 92.8%. Moreover, the growth in the assay with MOLT-4 leukemia is 88%; in the assay with SR leukemia it was 88.9%.

As to `C[C@@H](C(=O)NCCCC#Cc1cnc(Nc2ccc(C#N)cc2)nc1NC1CC1)N(C)C(=O)/C=C/CN(C)C`, the growth is 19.3% in the assay with HT29 colon; 80.5% with SNB-75 CNS; 58.9% with SNB-19 CNS; 21.4% with U251 CNS; 63.2% in the assay with PC-3 prostate; 35.9% in the assay with SK-MEL-5 melanoma. Also, the growth is 52.2% in the assay on UACC-62 melanoma; 49% in the assay with LOX IMVI melanoma; 52.1% with SK-MEL-28 melanoma; 65.3% in the assay with SK-MEL-2 melanoma; 33.5% in the assay with EKVX NSCLC; 35.9% in the assay with SN12C renal. Besides, the growth in the assay on UO-31 renal is 28.6%; in the assay with TK-10 renal it was 63%; with ACHN renal, 14.3%; with CAKI-1 renal, 60.1%; in the assay on A498 renal it was -5.21% (active); in the assay on CCRF-CEM leukemia, 13.8%. Further, the growth in the assay on MOLT-4 leukemia was 7.9% (active); with SR leukemia it was 9.79% (active).

For the molecule `O=C(c1ccccc1)N(C(=S)NCCc1ccc(Cl)cc1)c1ccc(Cl)cc1`, the growth in the assay on HT29 colon is 37.6%; in the assay with SNB-75 CNS, 74.8%; with SNB-19 CNS, 59.3%; in the assay with U251 CNS, 47.8%; with PC-3 prostate it was 66.2%; in the assay with SK-MEL-5 melanoma, 67.2%. For the same molecule, the growth in the assay on UACC-62 melanoma was 76.8%; with LOX IMVI melanoma, -16.6% (active); in the assay on SK-MEL-28 melanoma it was 42.8%; with SK-MEL-2 melanoma, 40.7%; in the assay with EKVX NSCLC, 83.5%; in the assay with SN12C renal, 66.1%. Moreover, the growth in the assay on UO-31 renal is 59.1%; in the assay on TK-10 renal, 44.3%; in the assay with ACHN renal it was 64.5%; with CAKI-1 renal, 42.1%; with A498 renal it was 91.4%; in the assay on CCRF-CEM leukemia, 80.7%.

In the case of `C#CCn1cc(C=C2C(=O)NC(=O)NC2=O)c2cc(Cl)ccc21`, the growth in the assay on HT29 colon was 116%; in the assay with SNB-75 CNS it was 92.9%; in the assay with SNB-19 CNS, 78.8%; in the assay with U251 CNS, 82.1%; in the assay with PC-3 prostate, 92%; in the assay with SK-MEL-5 melanoma, 81.9%. The growth in the assay on UACC-62 melanoma is 65.3%; in the assay with LOX IMVI melanoma it was 73.2%; with SK-MEL-28 melanoma it was 106%; with SK-MEL-2 melanoma it was 98.1%; in the assay with EKVX NSCLC it was 90.9%; with SN12C renal, 81.3%. The growth with UO-31 renal was 67.5%; in the assay on TK-10 renal, 118%; in the assay on ACHN renal it was 97.4%; in the assay on CAKI-1 renal it was 72%; in the assay on A498 renal it was -53.3% (active); in the assay with CCRF-CEM leukemia, 82.2%. Also, in the assay with MOLT-4 leukemia, the growth was 77.9%.

With `O=c1oc2ccc(Cl)cc2c(=O)n1-c1ccc(F)cc1F`, the growth with HT29 colon was 86.6%; in the assay on SNB-75 CNS it was -12% (active); in the assay with SNB-19 CNS it was 13.6%; in the assay on U251 CNS, 7.08% (active); with PC-3 prostate, 2.49% (active); with SK-MEL-5 melanoma, -66.9% (active). Moreover, the growth in the assay with UACC-62 melanoma was 3.47% (active); in the assay on LOX IMVI melanoma it was 17.8%; in the assay with SK-MEL-28 melanoma, 21.8%; in the assay on SK-MEL-2 melanoma it was -26.4% (active); with EKVX NSCLC, 36.2%; in the assay on SN12C renal, 4.19% (active). The growth is -1.33% (active) in the assay with UO-31 renal; 21% in the assay with TK-10 renal; 4.18% (active) with ACHN renal; -14% (active) in the assay on CAKI-1 renal; -35.4% (active) with A498 renal; 13.7% in the assay on CCRF-CEM leukemia. The growth in the assay on MOLT-4 leukemia is 9.73% (active).

For the molecule `O=C(COc1cc(O)c2c(=O)cc(-c3ccccc3)oc2c1)Nc1ccccc1`, the growth with HT29 colon is 106%; in the assay on SNB-75 CNS it was 88%; in the assay on SNB-19 CNS, 87.4%; with U251 CNS, 93.7%; with PC-3 prostate it was 86.2%; with SK-MEL-5 melanoma it was 99%. The growth in the assay with UACC-62 melanoma was 93.7%; in the assay on LOX IMVI melanoma, 89.6%; in the assay on SK-MEL-28 melanoma, 107%; in the assay with SK-MEL-2 melanoma, 96.6%; in the assay with EKVX NSCLC, 103%; in the assay with SN12C renal, 89.9%. Also, the growth is 80.2% in the assay on UO-31 renal; 103% with TK-10 renal; 57.9% in the assay with ACHN renal; 77.9% in the assay on CAKI-1 renal; 98.8% with A498 renal; 94.4% with CCRF-CEM leukemia. The growth with MOLT-4 leukemia was 91.1%.

Turning to `Cc1c(C(=O)OCCO)cc(-c2ccc(Cl)cc2)n1-c1ccc(Cl)cc1Cl`, the growth with HT29 colon was 74.6%; in the assay with SNB-75 CNS, 82.3%; in the assay with SNB-19 CNS, 90.6%; in the assay with U251 CNS it was 77.7%; with PC-3 prostate it was 70.4%; in the assay with SK-MEL-5 melanoma it was 67.1%. Besides, the growth is 54.5% in the assay on UACC-62 melanoma; 65.1% with LOX IMVI melanoma; 70.8% in the assay with SK-MEL-28 melanoma; 95.9% in the assay with SK-MEL-2 melanoma; 63.8% in the assay on EKVX NSCLC; 61.1% in the assay on SN12C renal. Besides, the growth was 69.4% in the assay with UO-31 renal; 101% in the assay on TK-10 renal; 71.4% with ACHN renal; 63.6% in the assay with CAKI-1 renal; 77.3% in the assay with A498 renal; 65.4% in the assay with CCRF-CEM leukemia. For the same molecule, in the assay on MOLT-4 leukemia, the growth is 49.8%.

Consider `CC[C@]1(O)C[C@@H]2CN(CCc3c([nH]c4ccccc34)[C@@](C(=O)OC)(c3cc4c(cc3OC)N(C)[C@H]3[C@@](O)(C(=O)OC)[C@H](OC(C)=O)[C@]5(CC)C=CCN6CC[C@]43[C@@H]65)C2)C1`, for which the growth in the assay on HT29 colon was 8.06% (active); in the assay with SNB-75 CNS, 3.82% (active); in the assay with SNB-19 CNS it was 29.8%; in the assay with U251 CNS it was 16.6%; in the assay with PC-3 prostate it was 20%; in the assay with SK-MEL-5 melanoma it was -54.6% (active). Besides, the growth in the assay with UACC-62 melanoma was 34.4%; with LOX IMVI melanoma, 15.3%; in the assay with SK-MEL-28 melanoma it was 66%; in the assay with SK-MEL-2 melanoma, 39.8%; in the assay with EKVX NSCLC it was 38.8%; in the assay on SN12C renal, 27%. Moreover, the growth in the assay with UO-31 renal is 41.6%; with TK-10 renal, 45.5%; with ACHN renal, 30.1%; in the assay on CAKI-1 renal, 4.83% (active); with A498 renal it was -12.5% (active); with CCRF-CEM leukemia, 13.8%. Further, the growth in the assay on MOLT-4 leukemia is 26.5%.
